Compound activity deposited in PubChem BioAssay by several laboratories.
The list is not random: actives were taken first. Their share in the collection is about 4%.
GDH-TPI counter-1 – counter-screen for M. tuberculosis FBA inhibitors: GDH-TPI coupled enzymes; GDH-TPI coupled enzyme counterscreen, NADH absorbance; inhibition, % at 4.8 µM; actives 1.2% (n = 360,000); AID 588335; in the data active = inhibition above about 30%;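 note: 0% = DMSO wells and 100% = wells lacking the enzyme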
RecA splice inh – blocks M. tuberculosis RecA intein splicing; P9WHJ3; cell-free RecA intein splicing, fluorescence; inhibition, % (test concentration not listed); actives 0.75% (n = 290,000); AID 2221; in the data active = inhibition above about 30%; inconclusive = no clear call, values can overlap the other calls;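 note: 0% = vehicle wells and 100% = reference inhibitor control wells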
Mtb bLac sens – beta-lactam sensitization of Mtb H37Rv. actives 0.27% (n = 330,000). inhibition, % at 25 µM. M. tuberculosis H37Rv growth with meropenem, percent inhibition; call rule not given here;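 note: growth measured after seven days incubation then overnight dye step; 0% = bacteria only wells and 100% = bacteria with antibiotic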
FBA Mtb inh – inhibitors of M. tuberculosis fructose-bisphosphate aldolase; AID 588726; P9WQA3; inhibition, % at 1 µM; purified M. tuberculosis FBA, fluorescence read-out; actives 2.3% (n = 360,000);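 note: 0% = vehicle and 100% = reference inhibitor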
Rv3671c inh – inhibitors of M. tuberculosis serine protease Rv3671c | AID 2606 | inhibition, % at 5.96 µM | actives 0.048% (n = 320,000); in the data active = inhibition above about 38%;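 note: extracellular domain of Rv3671c used as enzyme; 0% = enzyme with DMSO and 100% = no enzyme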
Mtb UGM inh – inhibitors of M. tuberculosis UDP-galactopyranose mutase | P9WIQ1 | purified UGM, fluorescence polarization probe displacement | inhibition, % at 10 µM | actives 0.06% (n = 320,000); in the data active = inhibition above about 10%, passing the limit was not always enough; inconclusive = no clear call, values can overlap the other calls
Target sequence (P9WIQ1 whole entry, looked up): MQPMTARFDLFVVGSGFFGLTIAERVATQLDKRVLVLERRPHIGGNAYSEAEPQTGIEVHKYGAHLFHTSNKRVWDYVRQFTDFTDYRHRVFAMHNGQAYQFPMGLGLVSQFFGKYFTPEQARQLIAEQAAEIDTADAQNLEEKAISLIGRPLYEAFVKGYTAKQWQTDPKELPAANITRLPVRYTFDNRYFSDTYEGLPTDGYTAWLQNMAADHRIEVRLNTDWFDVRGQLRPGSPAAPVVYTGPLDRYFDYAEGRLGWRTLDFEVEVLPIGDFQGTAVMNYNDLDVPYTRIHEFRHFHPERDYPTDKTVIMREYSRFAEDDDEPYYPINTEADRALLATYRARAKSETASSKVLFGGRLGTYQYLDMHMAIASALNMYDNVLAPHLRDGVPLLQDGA
Mtb FBA inh conf – Mtb FBA inhibition, confirmed; shares compounds with FBA Mtb inh; purified M. tuberculosis FBA, fluorescence read-out; inhibition, % at 1 µM; actives 78% (n = 5,600);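 note: 0% = vehicle wells and 100% = reference inhibitor wells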
GDH-TPI counter-2 – GDH-TPI inhibition counter-screen for FBA inhibitors | shares compounds with FBA Mtb inh | GDH-TPI coupled enzyme counterscreen, fluorescence | inhibition, % at 1 µM | actives 81% (n = 5,600); in the data active = inhibition above about 10%
GDH-TPI dose – inhibits GDH-TPI coupling enzymes in dose response | IC50, µM | shares compounds with FBA Mtb inh | GDH-TPI coupled enzyme assay, fluorescence, artifact counterscreen | actives 79% (n = 170) | AID 652145; call rule not given here
Active calls of the source: *; ? = inconclusive; nt = no result given; + = active, no number. Cut-off read from the data, not from the text of the source, unless noted: active = inhibition above about 27%; inactive = the rest.

SMILES	GDH-TPI counter-1	RecA splice inh	Mtb bLac sens	FBA Mtb inh	Rv3671c inh	Mtb UGM inh	Mtb FBA inh conf	GDH-TPI counter-2	others
Cc1cccc(C)c1NC(=O)C(c1ccccc1)N(C)CCc1ccccc1 (configuration not stated)	nt	nt	nt	0	nt	nt	nt	nt
CC1CCN(C(=O)CN2C(=O)C(=O)c3ccccc32)CC1	13	1	-5	-3	3	4	nt	nt
CCC(O)(CC)C(=O)NN(C(=O)CCl)c1ccccc1	1	13	80	1	-1	2	nt	nt
COc1ccc2oc(C(=O)OCC(=O)Nc3ccc(OC)c(S(N)(=O)=O)c3)c(C)c2c1	7	-2	-1	27	-11	-3	nt	nt
COc1ccc2cc(OC)c(C(=O)N3CCOCC3)cc2c1	-8	-7	0	36*	-2	-1	-2	-4
COc1cc(C#Cc2c(-c3cncn3C)n(C)c3ccc(-c4ccc5cc[nH]c5c4)cc23)cc(OC)c1	23	nt	97	35*	-10	1	56*	46*
COc1ccc(-c2nc(C#N)c(NCc3cccnc3)o2)cc1OC	14	-2	3	30*	-3	-1	53*	39*
COc1cccc(-c2nnn(CC(=O)N(C3CCCCC3)C3CCS(=O)(=O)C3)n2)c1 (configuration not stated)	1	nt	nt	-3	nt	nt	nt	nt
CCN(C(=O)c1cc2c(=O)n3cccc(C)c3nc2n1CCCOC)C1CCCCC1	13	-30	2	38*	-14	0	103*	85*
Nc1ccc2nn(-c3ccc(F)cc3)nc2c1	17	-15	75	37*	-7	-1	62*	52*
CC1(C)CC(NC(=O)c2ccc(Br)o2)CC(C)(C)N1	3	nt	-8	2	4	1	nt	nt
CCCCCCn1c(=O)n2n(c1=O)[C@@H]1CN(S(=O)(=O)c3ccc(C)cc3)C[C@]1(O)[C@@H](OC(=O)Nc1cccs1)C2	1	nt	nt	0	nt	nt	nt	nt
COc1ccc(Nc2oc(-c3ccc(OC)cc3)nc2C#N)cc1	-2	-3	-10	0	7	-1	nt	nt
CCN(CC)S(=O)(=O)c1ccc(N2CC(C(=O)NCc3ccco3)CC2=O)cc1 (configuration not stated)	5	nt	nt	4	nt	nt	nt	nt
COC(=O)[C@@]1(Cc2ccc(F)cc2)[C@H]2c3cc(C(=O)N(C)C)n(C[C@H](O)CO)c3C[C@H]2CN1C(=O)c1ccccc1	3	nt	-8	0	0	-2	nt	nt
CCc1cc(=O)oc2cc(C)cc(OCC(=O)NCCCn3ccnc3)c12	4	-2	3	61*	2	1	+	+
COC(=O)c1cc(-c2ccc(Br)cc2)c2c(=O)[nH]c(=O)n(C)c2n1	26	-2	3	9	-1	0	nt	nt
COc1ccc(-c2c(-c3cc(OC)cc(OC)c3)n(C)c3ccc(-c4ccc(S(N)(=O)=O)cc4)cc23)cc1	12	nt	-2	54*	6	0	53*	47*
COc1ccc2oc(=O)c(C(=O)N3CCN(C(=O)c4ccccc4)CC3)cc2c1	1	-8	-6	27*	-4	-1	119*	92*
COCCNCC(=O)Nc1ccc(C)c(S(=O)(=O)N2CCCCC2)c1	-9	4	-4	-7	3	3	nt	nt
CC(=O)c1ccc(-c2ccc(C(=O)NCC(c3ccco3)N(C)C)o2)cc1 (configuration not stated)	47*	nt	-2	68*	2	3	-2	-2
CC1=C(C(=O)OCC2CCCO2)C(c2ccncc2)C2=C(CC(C)(C)CC2=O)N1 (configuration not stated)	-1	-74	34	38*	1	2	59*	58*
COC(=O)c1oc2ccc(OC)cc2c1N	8	-8	3	29*	9	0	+	166*
CC(C)CCNc1nc2c(cc1C#N)COC(C)(C)C2	3	-6	-3	64*	1	-1	192*	159*
OCC1OC(c2ccccc2)OC2COC(c3ccccc3)OC12 (configuration not stated)	-10	nt	nt	1	nt	nt	nt	nt
SMILES	GDH-TPI counter-1	RecA splice inh	Mtb bLac sens	FBA Mtb inh	Rv3671c inh	Mtb UGM inh	Mtb FBA inh conf	GDH-TPI counter-2	others
Cn1c(=O)c2cc(NC(=O)NCc3ccc(Cl)cc3Cl)ccc2n1Cc1ccccc1	8	nt	nt	48*	nt	nt	152*	117*
CCCC(=O)N(Cc1cc(=O)[nH]c2ccccc12)c1cccc(C)c1	1	5	?	4	-4	1	nt	nt
NNC(=S)NC1CC2CC1C1C=CCC21 (configuration not stated)	8	1	nt	0	2	1	nt	nt
CCN1C(=O)CS/C1=N\S(=O)(=O)c1ccc(C)cc1	4	0	-10	47*	-2	0	77*	79*
CCC1(C)Cc2ccccc2-c2nc3n(c(=O)c21)CCS3 (configuration not stated)	-3	3	4	-2	5	2	nt	nt
Cc1ccc(Cn2c(C3CCCN3c3nc(-c4ccc(F)cc4)cs3)nc3cc(C(=O)NCCCO)ccc32)cc1 (configuration not stated)	9	3	-12	70*	-1	1	9	5
CCc1c(C)nc2cc(-c3ccc(OC)cc3)[nH]n2c1=O	11	-1	5	35*	-1	3	+	+
CC1(c2ccc3ccccc3c2)NC(=O)N(CC(=O)N2CCC(C(N)=O)CC2)C1=O (configuration not stated)	1	-1	-2	54*	3	0	96*	63*
COc1ccc2oc(-c3ccccc3)cc(=O)c2c1	12	nt	nt	79*	nt	nt	134*	100*
COc1ccc2cc3cc(C(=O)N4CCN(C5CCCCC5)CC4)oc3nc2c1	9	-1	0	50*	-4	-2	23	5	GDH-TPI dose=1.7*
COC(=O)c1ccc(NS(=O)(=O)NC(=O)c2cn(C)c3ccccc23)cc1	7	2	29	4	2	2	nt	nt
Cc1cccc(N(C)S(=O)(=O)c2c[nH]c3ccc([N+](=O)[O-])cc23)c1	9	1	-4	-2	-14	-1	nt	nt
O=c1c(-c2ccccc2Cl)coc2c(CN3CCCCC3)c(O)ccc12	13	-1	-6	80*	-4	3	64*	60*
CCC1(C)Cc2[nH]c(=O)c(C#N)cc2CO1 (configuration not stated)	7	0	-8	69*	3	2	2	-1
